The campaign covered roughly 68,000 compounds. About 2,700 (4%) showed an effect of 50% or more. The sample as a whole holds a higher share of strong results than the screen did.
Each molecule was assayed on Plasmodium berghei (assay: Screen against P. berghei liver stage (PbLuc), transformed with Luciferase, at 2uM). Details: tested at 2 uM.
Assay type: functional, HepG2

Structure (SMILES)	INHIBITION [%]
CCOC(=O)C1(Cc2ccccc2-c2ccccc2OC)CCNCC1	29.68
Cc1nc(C)c(CC(=O)N2C[C@@H](C(=O)O)[C@H](c3ccncc3)C2)s1	56.78
CC(Cn1cccn1)NCc1nc(-c2cccs2)no1 (configuration not stated)	51.21
CC(=O)NCCCSC1CCN(c2ccccc2F)C1=O (configuration not stated)	75.22
CCO[C@H]1CO[C@@]2(CCCN(C(=O)c3ccc(OC)c(F)c3)C2)C1	52.36
CCN1CCc2[nH]cnc2C12CCN(c1ccc(Cl)c(C(=O)O)n1)CC2	-3.87
COc1ccc(C[C@H]2CN(Cc3ccoc3)CC[C@@H]2OC)cc1	17.47
CCC[C@@H]1CN(Cc2cc(OC)c3c(c2)OCO3)C[C@H]1C(=O)O	57.75
COC(=O)c1cccn1C1CCN(C(=O)c2c(C)noc2C)CC1	39.92
CCOC(=O)CNC(=O)Cn1c(-c2ccoc2)nc(C)c1C	-19.53
CC(C)NS(=O)(=O)c1cc(C(=O)O)cc(-c2ccc(CN(C)C)cc2)c1	15.42
Cc1c(CN2CC[C@@H](N3CCC(O)CC3)[C@H](O)C2)[nH]c2ccc(Cl)cc12	-31.36
Cn1c(CC2CCS(=O)(=O)C2)nnc1SCCOc1ccccc1F (configuration not stated)	7.08
COCCN1CCC(CNC(=O)C2(c3cccc(C)c3)CC2)C1 (configuration not stated)	43.79
CN(C)C(=O)CN(C)C(=O)c1cnc(Cc2ccc(F)cc2)s1	52.08
OCC1(Cc2ccc(F)cc2F)CCCN(Cc2ccncc2)C1 (configuration not stated)	61.48
Cc1nc(C2CCCN2CC(=O)NCCOc2ccc(F)cc2)no1 (configuration not stated)	20.57
Cc1ccc(F)cc1S(=O)(=O)NCc1cccc(C(=O)N2CCCC2)c1	33.8
Cc1ccccc1C(CC(=O)NCc1n[nH]c(N)n1)c1ccccc1 (configuration not stated)	28.1
COCCc1noc(CN2CCOC(Cn3nc(C)cc3C)C2)n1 (configuration not stated)	-85.26
C1CCC(CN2Cc3nnn(CC4CC4)c3C(COCC3CC3)C2)C1 (configuration not stated)	-6.19
Cc1occc1-c1nc(NC2CCCC2)ncc1-c1ccccn1	11.97

Structure (SMILES)	INHIBITION [%]
COc1ccnc(N2CCN(C(=O)COCC(F)(F)F)CC2)n1	4.19
CC(C)C(NC(=O)c1ccc(Cl)cc1Cl)C(=O)Nc1ccn(C)n1 (configuration not stated)	42.76
CCNC(=O)NC1CCCN(c2ccc(C)cc2)C1=O (configuration not stated)	10.63
COc1cccc(CN2C[C@@H]3COC[C@]3(COCc3ccccn3)C2)c1	17.35
O=C(NCCc1cc(F)ccc1F)NCC(O)C1CC1 (configuration not stated)	30.69
O=C(c1ccncn1)N1CCC[C@]2(C[C@H](OCC3CC3)CO2)C1	16.78
Cc1ncc(CNCC(=O)NCC(F)(F)F)n1-c1ccccc1	48.21
CN(C)S(=O)(=O)N1CCC[C@]2(C[C@@H](Oc3ccccn3)CO2)C1	19.61
NCCCNS(=O)(=O)Cc1ccc(Br)cc1	5.28
CO[C@H]1CCN(Cc2cnn(C)c2)[C@@H]2CN(Cc3cccnc3)C[C@H]12	39.06
O=C(Nc1ccc(F)cc1)N(CCC(F)(F)F)C[C@H](O)CO	5
CC(Cn1cccn1)NC(=O)Nc1ccc(N(C)C)nc1 (configuration not stated)	5.96
CC(NC(=O)CCc1nc(C(C)(C)C)no1)c1nnc2n1CCC2 (configuration not stated)	64.2
O=C(c1cncs1)N1CCC(Cc2cnc3[nH]ccc3c2)CC1	-11.64
Cc1oc(-c2ccsc2)nc1CN1CC[C@@H]2CCCC[C@H]2C1	54.49
COc1cc(N2CCC3(CCN(Cc4csc(C)n4)C3)CC2)ncn1	7.76
CCCn1nc(C2CCNCC2)n(Cc2ccccc2)c1=O	26.92
CCn1ncc2[nH]c(-c3cc4c(cc3OC)OCO4)nc21	27.42
Cc1cc(N2CCOC(C(F)(F)F)C2)nc(-c2ccccc2O)n1 (configuration not stated)	-43.28
O=c1oc(-c2cccs2)nn1CC(O)c1ccccc1F (configuration not stated)	34.89
Cc1cc(C)nc(NC(C)Cc2cnccn2)n1 (configuration not stated)	4.42
CN(C(=O)c1cccn1C)C1CCC(NC(=O)OC(C)(C)C)CC1 (configuration not stated)	62.51

Structure (SMILES)	INHIBITION [%]
CNC(=O)NC(=O)Cn1cc(-c2ccccc2)cn1	54.92
CS(=O)(=O)NCCC(=O)N1Cc2cnc(-c3ccccc3)nc2C1	-49.29
O=C(Cc1ccon1)N1CCc2cc(Br)sc2C1	-10.14
COc1cc(F)ccc1C(C(=O)O)N(C)Cc1ccon1 (configuration not stated)	12.55
CO[C@H]1CCN(C(=O)c2cc(C)on2)C[C@@H]1Cc1ccccc1	59.5
Fc1ccc(-c2nc(CN3CCOC(Cn4cccn4)C3)co2)cc1 (configuration not stated)	-17.31
c1coc(CN2CCO[C@@]3(CCC[C@@H]3COCc3nccs3)C2)c1	54.25
CC(=O)N1CCN(C(=O)C2CCN(c3cccnn3)C2)CC1 (configuration not stated)	-4.8
CCOC(=O)CNC(=O)N1CCOC(CCc2ccccc2)C1 (configuration not stated)	-18.39
Cc1ncsc1CN1Cc2cnn(C)c2C(COCC2CC2)C1 (configuration not stated)	50.17
CC(Oc1ccccc1)C(=O)N1CCCN(Cc2nccn2C)CC1 (configuration not stated)	-12.05
COCCC(=O)Nc1cnn(COc2ccc(F)cc2Cl)c1	-17.37
CC(=O)N1CC2(CCN(C(=O)c3ccoc3)C2)C1	67.62
CN(C)[C@@H]1CCN(C(=O)Cc2cccs2)[C@H]1Cc1ccncc1	-23.59
COCCC(=O)N1CCCC1c1nccc(C)n1 (configuration not stated)	-17.21
Cc1nccc(CNC(=O)N2CCN(Cc3ccccc3)C[C@H]2C)n1	58.93
N#Cc1cccnc1N1CCN(C(=O)c2cccs2)CC1	23.76
Cc1nc(CO[C@H]2CN(C(=O)c3cccn3C)[C@@H]3COC[C@H]23)cs1	36.75
CC(C)c1noc(OCC(=O)N(C)C(C)C)n1	-6.48
O=C(c1ccc(F)cc1)N1CCC2(CCCN2CC2CC2)CC1	-38.96
CC(C)(C)c1n[nH]c(C2CN(C(=O)CCc3ccco3)CCO2)n1 (configuration not stated)	0.74
c1cncc(-c2ccnn2CN2CCOCC2)c1	-31.15

Structure (SMILES)	INHIBITION [%]
CCC[C@H]1CN(c2cncc(C(=O)N3CCCCC3)n2)C[C@@H]1N(C)C	-16.39
O=C(CN1CCCC(O)C1)NC(=O)NCc1cccs1 (configuration not stated)	-4.29
CCn1c(=O)nc(N)c2c(-c3ccc(OC)cc3)csc21	-37.19
Cc1cc(C(=O)N2C[C@H](C(C)C)[C@@H](N(C)C)C2)cs1	68.66
Cc1nc[nH]c1CNCc1cccnc1N(C)C1CCCCC1	-15.91
Cc1noc(Cl)c1CCC(=O)N1CCN(CC(C)(C)O)CC1	21.89
Cc1nc(NCc2nncn2C2CC2)c2c(CC(C)C)csc2n1	36.86
OCCNc1nc(Nc2ccccc2)c2nccnc2n1	4.64
CCN1CCC(CNC(=O)C2(c3ccc(F)cc3)CC2)C1 (configuration not stated)	20.41
O=C(NCC1(c2ccc(F)cc2)CC1)N1CCC2(CCOC2)C1 (configuration not stated)	-21.09
O=C(Nc1cccnc1)c1nn(C2CCS(=O)(=O)C2)c2c1CCCC2 (configuration not stated)	-0.14
CCc1nnc2n1CCN(C=C1NN=C(c3occc3C)O1)C2	-27.57
CC(C)COC(C)C(=O)NCCNS(C)(=O)=O (configuration not stated)	52.74
CCOCC1CN(Cc2ccncc2)Cc2nn(C)cc21 (configuration not stated)	7.26
CC(C)(C(=O)N1CCCC(OCc2cccnc2)C1)n1cccc1 (configuration not stated)	27.81
Cc1nn(CCO)c(C)c1CNCc1cccnc1N(C)C	23.42
CC(C)N(Cc1ccccn1)C(=O)CCOc1cccc(F)c1	5.43
c1ccc(NC[C@@H]2CCC[C@@H]3CN(Cc4csnn4)C[C@@H]32)nc1	24.51
Cc1nc(CN2CCCC2Cn2cncn2)no1 (configuration not stated)	-21.93
CC(C)Oc1ncccc1CNC(=O)c1ccco1	26.11
COc1cc(N2CCC3(CCCN3Cc3cnn(C)c3)CC2)ncn1	30.09
COCCN1CCC2(CC1)CC(c1cccnc1)C(=O)N2C (configuration not stated)	11.98

Structure (SMILES)	INHIBITION [%]
Cn1cc(N2CCC(NC(=O)c3ccccc3Cl)C2=O)cn1 (configuration not stated)	28.95
CC(C)Nc1cccc(CC2CCN(S(C)(=O)=O)CC2)n1	52.82
CC(NC1CCN(CCS(C)(=O)=O)CC1)c1ccc(Cl)cc1 (configuration not stated)	-26.72
Cc1cc(NC2CCc3ncnn3C2)n2nc(C(F)(F)F)nc2n1 (configuration not stated)	-30.02
COc1ccc2c(C)c(C(=O)NC3CCOCC3)oc2c1	-8.3
Cc1ncc2c(n1)CN(Cc1nc(Cc3ccccc3)no1)CC2	-54.44
O=C(c1ccco1)N1CCC[C@]2(C[C@H](Oc3ncccc3F)CO2)C1	-9.69
CN(C)C(=O)N1CCN(CCn2nc3ccccn3c2=O)CC1	50.32
COc1ccc(C[C@H]2CN(C3CCOCC3)CC[C@@H]2OCC2CC2)cc1	21.06
O=c1cccnn1CC1CN(Cc2ccsc2)Cc2nccn2C1 (configuration not stated)	-0.51
Cn1cnnc1S(=O)(=O)C1CCN(S(=O)(=O)c2ccc(F)c(Cl)c2)CC1	60.09
Cc1noc(C(C)N2CCN(Cc3nnc(C4CC4)o3)CC2)n1 (configuration not stated)	-4.99
CNC(=O)N1CCc2cc(C(=O)NCC3CC3)c(NC(C)C)nc2CC1	11.9
N#Cc1ccccc1N1CCCN(C(=O)NCc2cc[nH]n2)CC1	-13.24
COc1cc(-c2nc3c([nH]2)CCCNC3=O)ccc1O	-58.91
O=C(NCc1cnc2n1CCN(Cc1ccoc1)C2)c1ccno1	42.64
O=S(=O)(c1c(Cl)nc2sccn12)N1CCC2(CCNCC2)C1	27.17
CCN1C[C@H]2CCN(C(=O)Cc3cccc(OC)c3)CC[C@H]2S1(=O)=O	-8.72
Cc1cc(C(C)(O)CNC(=O)c2ccc(Br)o2)c(C)o1 (configuration not stated)	27.32

Reference: ChEMBL document CHEMBL4513216, “Probing the Open Global Health Chemical Diversity Library for Multistage-Active Starting Points for Next-Generation Antimalarials” (ACS Infect Dis, 2020)
